In the library only some 3.5% were active in any assay of this set; here they are far more common.
BoNT-F LC inh = BoNT/F light chain protease inhibitors, primary screen, biochemical, flow cytometry, MLPCN library | Multiplex microsphere protease cleavage assay | Botulinum neurotoxin type F light chain protease (Clostridium botulinum) | inhibition, % at 10 µM | 360,000 compounds, 0.22% hits; in the data active = inhibition above about 35%, passing the limit was not always enough; inconclusive = no clear call, values can overlap the other calls; also: plate controls were buffer without enzyme for full effect and enzyme alone for no effect
BoNT A protease = BoNT/A light chain protease inhibitors, primary screen, biochemical, flow cytometry, MLPCN library. AID 588499, 2011. Botulinum neurotoxin type A light chain protease (Clostridium botulinum A str. ATCC 3502). inhibition, % at 10 µM. 360,000 compounds, 0.17% hits. multiplex microsphere protease substrate cleavage; also: plate controls were buffer without enzyme for full effect and enzyme alone for no effect
Anthrax LF prot = Bacillus anthracis LF protease inhibitors, primary screen, biochemical, multiplex microsphere, MLPCN library. Lethal factor (Bacillus anthracis), P15917. multiplex microsphere protease cleavage assay. inhibition, % at 10 µM. 360,000 compounds, 0.12% hits. AID 588501, 2011; also: plate controls were buffer without enzyme for full effect and enzyme alone for no effect
Target sequence (P15917 whole entry, looked up): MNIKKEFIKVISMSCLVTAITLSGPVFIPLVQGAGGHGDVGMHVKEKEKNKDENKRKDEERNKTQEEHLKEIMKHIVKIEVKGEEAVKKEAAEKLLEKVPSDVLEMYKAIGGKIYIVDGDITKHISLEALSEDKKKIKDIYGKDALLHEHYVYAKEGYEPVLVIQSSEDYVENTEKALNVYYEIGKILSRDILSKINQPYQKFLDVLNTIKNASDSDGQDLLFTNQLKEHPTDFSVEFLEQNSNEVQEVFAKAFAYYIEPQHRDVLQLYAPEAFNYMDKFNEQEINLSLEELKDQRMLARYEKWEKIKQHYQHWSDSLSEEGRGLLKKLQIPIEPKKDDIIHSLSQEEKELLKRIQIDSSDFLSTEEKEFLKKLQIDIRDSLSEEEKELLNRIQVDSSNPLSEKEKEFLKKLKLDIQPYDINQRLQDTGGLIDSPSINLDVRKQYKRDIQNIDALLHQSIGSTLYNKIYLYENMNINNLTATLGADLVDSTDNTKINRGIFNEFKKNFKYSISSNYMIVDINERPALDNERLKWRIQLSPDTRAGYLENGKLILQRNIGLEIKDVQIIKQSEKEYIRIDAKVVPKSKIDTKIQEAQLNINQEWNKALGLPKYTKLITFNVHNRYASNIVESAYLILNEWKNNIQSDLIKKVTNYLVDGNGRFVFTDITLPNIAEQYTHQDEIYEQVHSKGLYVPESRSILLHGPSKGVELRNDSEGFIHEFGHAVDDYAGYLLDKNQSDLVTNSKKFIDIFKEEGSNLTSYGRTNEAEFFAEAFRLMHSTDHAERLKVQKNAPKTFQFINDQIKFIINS
Autofluor counter = compound fluorescence in toxin protease inhibitor counterscreen. fluorescence intensity (no concentration beside the values). 360,000 compounds, 3.1% hits. AID 624483. compound autofluorescence counterscreen, microsphere flow cytometry; stronger effect = higher value; in the data active = fluorescence intensity above about 16000; inconclusive = no clear call, values can overlap the other calls
* hit, by the source's call. Rule as the data show it, unless noted: active = inhibition above about 30%; inconclusive = no clear call, values can overlap the other calls; inactive = below that.

How did CCc1nc2ccccc2c(=O)n1/N=C/c1ccc(OC)cc1 do in these assays?
BoNT-F LC inh: inconclusive; BoNT A protease: inconclusive; Anthrax LF prot: 8.2; Autofluor counter: 4484

Results for COC(=O)CC1SC(=O)NC1=Nc1ccccc1 (stereo not drawn) ?
BoNT-F LC inh: -0.4; BoNT A protease: 0.6; Anthrax LF prot: 1.2; Autofluor counter: 23324*

What do the screens show for `C=CCn1c(SCC(=O)C(C)(C)C)nnc1-c1ccccn1`?
BoNT-F LC inh: -0.4; BoNT A protease: -0.3; Anthrax LF prot: -1.5; Autofluor counter: 20695*

Results for COc1ccc(CN(C(=O)c2snc(C(N)=O)c2N)C(C(=O)NC(C)(C)C)c2ccco2)cc1 (stereo not drawn) ?
BoNT-F LC inh: -3.8; BoNT A protease: -2.7; Anthrax LF prot: -0.3; Autofluor counter: 21460*

How did COc1ccc(-c2ccnc(SCC(=O)c3ccc(OC)c(OC)c3)n2)cc1 do in these assays?
BoNT-F LC inh: -10.6; BoNT A protease: -0.7; Anthrax LF prot: 0.1; Autofluor counter: 2048

How did COC(=O)C1CN(C(=O)COc2ccccc2)c2ccccc2O1 (stereo not drawn) do in these assays?
BoNT-F LC inh: 5.6; BoNT A protease: -3.4; Anthrax LF prot: 0.8; Autofluor counter: 3555

What do the screens show for `O=C(COc1ccc(Cl)cc1)Nc1nc(-c2ccc(S(=O)(=O)N3CCOCC3)cc2)cs1`?
BoNT-F LC inh: -0.1; BoNT A protease: inconclusive; Anthrax LF prot: -1.5; Autofluor counter: 22761*

How did C=CCC(C(=O)OC)(C(=O)OC)c1ccc([N+](=O)[O-])cn1 do in these assays?
BoNT-F LC inh: -2.1; BoNT A protease: inconclusive; Anthrax LF prot: 2.0; Autofluor counter: 22956*

How did O=S(=O)(c1cccc(-c2nnc(-c3ccc(Br)cc3)o2)c1)N1CCCCCC1 do in these assays?
BoNT-F LC inh: 6.1; BoNT A protease: 2.8; Anthrax LF prot: -2.0; Autofluor counter: 20866*

Results for Cc1cc2c(ncn2Cc2ccccc2)c([N+](=O)[O-])c1C ?
BoNT-F LC inh: 1.5; BoNT A protease: 0.1; Anthrax LF prot: -4.8; Autofluor counter: 22108*

Results for Cc1ccc(C)c(Nc2c(F)c(F)c(F)c(F)c2C(=O)O)c1 ?
BoNT-F LC inh: -1.4; BoNT A protease: -0.3; Anthrax LF prot: -0.4; Autofluor counter: 2203

Results for COC(=O)c1ccc(CSc2nc3scc(-c4cccs4)c3c(=O)[nH]2)o1 ?
BoNT-F LC inh: 3.5; BoNT A protease: inconclusive; Anthrax LF prot: 0.9; Autofluor counter: 20323*

Results for COc1cc(OC)cc(C(=O)Nn2cc(C(=O)Nc3ccc(F)cc3F)c3ccccc3c2=O)c1 ?
BoNT-F LC inh: -5.8; BoNT A protease: -0.6; Anthrax LF prot: -7.7; Autofluor counter: 7071

Results for NC(=O)CN1C(=O)NC2(CCOc3ccccc32)C1=O (stereo not drawn) ?
BoNT-F LC inh: -23.3; BoNT A protease: -3.5; Anthrax LF prot: -2.9; Autofluor counter: 3135

What do the screens show for `O=C(OCCN1C(=O)c2cccc3c(N4CCOCC4)ccc(c23)C1=O)c1ccc(Cl)cc1`?
BoNT-F LC inh: 11.8; BoNT A protease: 34.4*; Anthrax LF prot: 11.6; Autofluor counter: 3644

What do the screens show for `COC(=O)[C@@H]1C[C@@H](c2ccccc2)[C@H](C)C1(C)C`?
BoNT-F LC inh: -7.8; BoNT A protease: 0.3; Anthrax LF prot: -6.7; Autofluor counter: 3931

What do the screens show for `CSc1ccccc1NC(=O)Nc1ccc(Cl)cc1`?
BoNT-F LC inh: 8.5; BoNT A protease: 8.7; Anthrax LF prot: -9.5; Autofluor counter: 20588*

How did CCCCCC(=O)N1CCN(CCN=CC2=C(O)CC(c3ccco3)CC2=O)CC1 (stereo not drawn) do in these assays?
BoNT-F LC inh: -3.7; BoNT A protease: 0.0; Anthrax LF prot: 9.2; Autofluor counter: inconclusive

What do the screens show for `O=C1N(Cc2cccnc2)C[C@@H]2C[C@@H](c3cccc(OC4CCCC4)c3)N3CCC[C@@]123`?
BoNT-F LC inh: 3.6; BoNT A protease: -3.3; Anthrax LF prot: 0.1; Autofluor counter: 14444

What do the screens show for `CCOC(=O)c1c(CN2CCC(C)CC2)oc2ccc(OC)cc12`?
BoNT-F LC inh: -0.6; BoNT A protease: -0.3; Anthrax LF prot: -2.3; Autofluor counter: 20393*

Results for C=CCC(C(=O)OC)(C(=O)OC)c1ccc([N+](=O)[O-])cc1[N+](=O)[O-] ?
BoNT-F LC inh: -0.2; BoNT A protease: -0.7; Anthrax LF prot: -4.2; Autofluor counter: 3779

What do the screens show for `CC(C)c1ccc(NC(=O)COc2ccc(S(=O)(=O)N3CCOCC3)cc2)cc1`?
BoNT-F LC inh: -3.3; BoNT A protease: 0.2; Anthrax LF prot: 0.0; Autofluor counter: 3683

What do the screens show for `COc1ccccc1N1CCN(CC(O)COc2c(OC)cccc2OC)CC1` (stereo not drawn)?
BoNT-F LC inh: 0.8; BoNT A protease: 0.6; Anthrax LF prot: -0.6; Autofluor counter: 19582*

Compound activity deposited in PubChem by NMMLSC.
